Values joined by “and” are separate entries in the source; they are usually repeats but may differ in a detail not shown here. Equal values may be shown once. Records with an inconclusive call do not appear. Some compounds were tested as several samples or in several runs, with calls that do not always agree. Active and inactive are the calls of the source. Unless noted, calls come from the whole dose curve; as a rule, active = well fitted curve in the direction sought with a large enough effect in the repeat runs; inconclusive = weak or mixed curves; inactive = no such curve, though single readings can be large; an effect the other way counts as inactive or inconclusive.
Columns and labels:
[1] = qHTS assay to identify small molecule agonists of the hypoxia (HIF-1) signaling pathway - cell viability counter screen (AID 1224844; calls by dose curve; note: nearly all actives have a fitted effect of over 50% in size)
Summary of the method: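 HRE-bla ME-180; 0.5% dFBS; cpd 17 h, 37C, 5% CO2; CellTiter-Glo lum., 30 min RT, post-FRET read, same wells.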

[2] = qHTS assay to identify small molecule agonists of H2AX (AID 1224845; active = well fitted activation curve with a large enough effect in the signal ratio in the repeat runs, not every such curve was filed as active; the % refers to the signal ratio)
Summary of the method: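 Wild-type CHO-K1 cells, plated overnight, exposed 3hr at 37C to 15 concentrations (0.76% DMSO final). Lysed, then HTRF anti-pH2AX (S139) cryptate and anti-H2AX-d2 antibodies, 24 hr room temperature; 665/620 nm emission read.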

[3] = qHTS assay to identify small molecule agonists of the hypoxia (HIF-1) signaling pathway (AID 1224846; active = well fitted activation curve with a large enough effect in the signal ratio in the repeat runs, not every such curve was filed as active; the % refers to the signal ratio)
Summary of the method: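 Reporter induction in HRE-bla ME-180 cells is taken as agonism: cells sit 5 hrs after plating, receive compounds or DMSO only, incubate 17 hrs at 37C under 5% CO2, and are loaded with CCF4-AM for beta-lactamase FRET measurement.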

[4] = A CellTox Green Cytotoxicity Assay to monitor cytotoxicity in HEK293 cells - 0 hour (AID 1224869); note: nearly all actives have a fitted effect of over 50% in size
Summary of the method: (§1)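 Tox21 screen in HEK293: membrane-impermeant cyanine dye fluoresces on binding dead-cell DNA; compound pinned 5 h post-seeding, plates held at 37 C, signal read repeatedly through 40 h.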

[5] = qHTS RealTime-Glo MT Cell Viability Assay in HepG2 cells - 40 hour (AID 1224870); note: nearly all actives have a fitted effect of over 50% in size
Summary of the method: (§2)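 HepG2 cells (600/well) mixed with RealTime-Glo MT reagent, settled 5 h at 37 C/5% CO2 before compound addition. Nonlytic NanoLuc luminescence from viable-cell prosubstrate reduction read repeatedly during 40 h treatment at 37 C.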

[6] = A CellTox Green Cytotoxicity Assay to monitor cytotoxicity in HEK293 cells - 40 hour (AID 1224871); note: nearly all actives have a fitted effect of over 45% in size
Summary of the method: as §1

[7] = qHTS RealTime-Glo MT Cell Viability Assay in HEK293 cells - 16 hour (AID 1224872); note: nearly all actives have a fitted effect of over 50% in size; note: potency is the fitted concentration of half-maximal effect
Summary of the method: (§3)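 Viability tracked continuously by luminescence as live cells reduce a prosubstrate for NanoLuc; HEK293 cells preincubated 5 h, compound-treated at 37 C, and read at 0, 8, 16, 24, 32 and 40 h.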

[8] = qHTS RealTime-Glo MT Cell Viability Assay in HepG2 cells - 8 hour (AID 1224873); note: nearly all actives have a fitted effect of over 55% in size
Summary of the method: as §2

[9] = qHTS RealTime-Glo MT Cell Viability Assay in HEK293 cells - 40 hour (AID 1224874); conditions: RealTime-Glo luminescence; max response: stronger effect = lower value; note: nearly all actives have a fitted effect of over 50% in size; note: potency is the fitted concentration of half-maximal effect
Summary of the method: (§4)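 HEK293 + NanoLuc + prosubstrate, 600 cells/well; 5 h, 37 C/5% CO2; compound 23 nL in DMSO by pintool; 37 C; luminescence read at 0, 8, 16, 24, 32 and 40 h time points.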

[10] = A CellTox Green Cytotoxicity Assay to monitor cytotoxicity in HEK293 cells - 24 hour (AID 1224875); note: series mostly up to about 77 µM; nearly all actives have a fitted effect of over 45% in size
Summary of the method: as §1

[11] = A CellTox Green Cytotoxicity Assay to monitor cytotoxicity in HepG2 cells - 16 hour (AID 1224876); note: nearly all actives have a fitted effect of over 45% in size
Summary of the method: (§5)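 Measurements at 0, 8, 16, 24, 32 and 40 h of treatment captured CellTox Green fluorescence in HepG2 cells that had been co-plated with reagent and preincubated 5 h at 37 C/5% CO2.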

[12] = qHTS RealTime-Glo MT Cell Viability Assay in HepG2 cells - 32 hour (AID 1224877); note: nearly all actives have a fitted effect of over 55% in size
Summary of the method: (§6)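 Viability was tracked continuously by NanoLuc luminescence from prosubstrate reduced by living HepG2 cells, at successive time points over 40 h of compound exposure. Cells with reagent were preincubated 5 h at 37 °C before compound addition.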

[13] = A CellTox Green Cytotoxicity Assay to monitor cytotoxicity in HepG2 cells - 24 hour (AID 1224878); note: nearly all actives have a fitted effect of over 45% in size
Summary of the method: as §5

[14] = A CellTox Green Cytotoxicity Assay to monitor cytotoxicity in HepG2 cells - 40 hour (AID 1224879); note: nearly all actives have a fitted effect of over 40% in size
Summary of the method: as §5

[15] = qHTS RealTime-Glo MT Cell Viability Assay in HEK293 cells - 0 hour (AID 1224880)
Summary of the method: as §4

[16] = A CellTox Green Cytotoxicity Assay to monitor cytotoxicity in HEK293 cells - 32 hour (AID 1224881); note: nearly all actives have a fitted effect of over 40% in size
Summary of the method: as §1

[17] = qHTS assay to identify small molecule agonists of H2AX - cell viability counter screen (AID 1224847; calls by dose curve; note: top concentration of the series differs between compounds; nearly all actives have a fitted effect of over 30% in size)
Summary of the method: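 After overnight plating of 1000 CHO-K1 cells per well, a 15-concentration compound series was applied for 3 hr at 37C. Luminescence from CellTiter-Glo, read following 30 min at room temperature, reflected cell viability.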

[18] = qHTS RealTime-Glo MT Cell Viability Assay in HepG2 cells - 24 hour (AID 1224867); note: nearly all actives have a fitted effect of over 50% in size
Summary of the method: as §6

[19] = qHTS RealTime-Glo MT Cell Viability Assay in HEK293 cells - 32 hour (AID 1224868)
Summary of the method: as §3

[20] = qHTS assay to identify small molecule antagonists of the estrogen related receptor (ERR) signaling pathway from Tox21 library (AID 1224848); note: nearly all actives have a fitted effect of over 50% in size
Summary of the method: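 Quantitative high-throughput format: ERR reporter cells (2,000/well) pre-incubated 6 h, treated 18 h at 37 C with compounds in DMSO alongside positive and negative controls, then read by ONE-Glo luminescence.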
% is set by controls: 0 for no effect and ±100 for the full control effect.

CN(C)c1ccc(Cc2ccc(N(C)C)cc2)cc1
inactive: outcome [1] | outcome [2] | outcome [3] | outcome [4] | outcome [5] | Potency [6] | Potency [8] | Potency [10] | outcome [11] | outcome [12] | Potency [13] | Potency [14] | outcome [15] | Potency [16]
active: Potency [7] 21.9 µM | Potency [9] 19.6 µM and 24.5 µM

CNC(=S)N(C)C
inactive: outcome [1] | outcome [2] | outcome [3] | outcome [17] | outcome [4] | outcome [5] | Potency [6] | Potency [7] | Potency [8] | max response [9] 3.02% | Potency [10] | outcome [11] | outcome [12] | Potency [13] | Potency [14] | outcome [15] | Potency [16]
active: Potency [9] 11.6 µM

CCCCCCCCCCCCCCCCO
inactive: outcome [1] | outcome [2] | outcome [3] | outcome [17] | Potency [18] | outcome [5] | Potency [6] | Potency [7] | Potency [8] | max response [9] -1.41% | Potency [10] | outcome [11] | outcome [12] | Potency [13] | Potency [14] | outcome [15] | Potency [16]

COc1ccc([N+](=O)[O-])cc1N
inactive: outcome [1] | outcome [2] | outcome [3] | outcome [17] | Potency [19] | outcome [5] | Potency [6] | Potency [7] | Potency [8] | max response [9] -5.95% and 0.4% | Potency [10] | outcome [11] | outcome [12] | Potency [13] | Potency [14] | outcome [15] | Potency [16]

CC(C)(Oc1ccc(CCNC(=O)c2ccc(Cl)cc2)cc1)C(=O)O
inactive: outcome [1] | outcome [2] | outcome [17] | outcome [20] | Potency [18] | outcome [5] | Potency [6] | Potency [7] | Potency [8] | max response [9] 3% and 2.4% | Potency [10] | outcome [11] | outcome [12] | Potency [13] | outcome [15] | Potency [16]

C[C@]12CC[C@@H]3c4ccc(O)cc4CC[C@H]3[C@@H]1C[C@@H](O)[C@@H]2O
inactive: outcome [1] | outcome [2] | outcome [3] | outcome [17] | Potency [18] | outcome [5] | Potency [6] | Potency [7] | Potency [8] | max response [9] -25.2% | Potency [10] | outcome [11] | outcome [12] | Potency [13] | outcome [15] | Potency [16]

CN/C(=C\[N+](=O)[O-])NCCSCc1csc(CN(C)C)n1
inactive: outcome [1] | outcome [2] | outcome [17] | Potency [18] | Potency [19] | outcome [5] | Potency [6] | Potency [7] | Potency [8] | max response [9] 2.65% and -4.24% | Potency [10] | outcome [11] | outcome [12] | Potency [13] | Potency [14] | outcome [15] | Potency [16]

From PubChem BioAssay (Tox21)
